Screens (PubChem BioAssay)
This is a sample that favours compounds with a hit; in the whole collection about 3% have one here.
Sm TGR inh – inhibitors of Schistosoma mansoni thioredoxin glutathione reductase. 360,000 compounds, 3% hits. Q962Y6. purified TGR, DTNB reduction, TNB absorbance 405 nm. Potency, µM (highest dose often 114 µM), most hits filed as inhibitors; note: nearly all actives have a fitted effect of over 60% in size
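TGR 20 nM + NADPH 100 uM (dispensed conc.), cpd preinc 15 min RT; start with NADPH (500 uM addition) then DTNB (15 mM addition). Kinetic TNB absorbance, 405 nm filter. Four-parameter Hill fit across titration.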
RE007 growth inh – less growth of the S. pombe RE007 Vpr strain; Potency, µM (highest dose often 92.2 µM), most hits filed as inhibitors; 360,000 compounds, 0.21% hits; S. pombe RE007 Vpr strain, BacTiter-Glo ATP luminescence, 24 h; active = well fitted falling curve with a large enough effect; inconclusive = small, poorly fitted or top-dose-only effect; inactive = no such curve, though single readings can be large or run the other way; note: nearly all actives have a fitted effect of over 50% in size
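Fission yeast strain RE007, carrying one chromosomally integrated HIV-1 vpr copy, was seeded at OD 0.01 in PMG+AL medium with 23 nL pinned compound. After 24 h at 30 °C and 99% humidity, viability was read by BacTiter-Glo luminescence.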
Tb PYK inh – T. brucei pyruvate kinase inhibition | Q57TT1 | TbPYK enzyme, Kinase-Glo Plus ATP luminescence, 45 min | Potency, µM (series often up to 76.8 µM), hits mostly inhibitors | 410,000 compounds, 0.12% hits; note: nearly all actives have a fitted effect of over 50% in size
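Luminescent Kinase-Glo Plus end-point after 45 min room-temperature reaction of T. brucei pyruvate kinase started with 130 uM ADP (final). Buffer TEA 50 mM pH 7.2 with KCl, MgCl2, BSA, Tween-20; titration-based qHTS with fitted concentration-effect curves.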
LmPK inh – inhibitors of Leishmania mexicana pyruvate kinase | purified LmPK, Kinase-Glo ATP luminescence, 1 h | Potency, µM (series often up to 57.5 µM), usual class: inhibitors | 290,000 compounds, 0.37% hits | AID 1721 | Q27686
Target sequence (Q27686 whole entry, looked up): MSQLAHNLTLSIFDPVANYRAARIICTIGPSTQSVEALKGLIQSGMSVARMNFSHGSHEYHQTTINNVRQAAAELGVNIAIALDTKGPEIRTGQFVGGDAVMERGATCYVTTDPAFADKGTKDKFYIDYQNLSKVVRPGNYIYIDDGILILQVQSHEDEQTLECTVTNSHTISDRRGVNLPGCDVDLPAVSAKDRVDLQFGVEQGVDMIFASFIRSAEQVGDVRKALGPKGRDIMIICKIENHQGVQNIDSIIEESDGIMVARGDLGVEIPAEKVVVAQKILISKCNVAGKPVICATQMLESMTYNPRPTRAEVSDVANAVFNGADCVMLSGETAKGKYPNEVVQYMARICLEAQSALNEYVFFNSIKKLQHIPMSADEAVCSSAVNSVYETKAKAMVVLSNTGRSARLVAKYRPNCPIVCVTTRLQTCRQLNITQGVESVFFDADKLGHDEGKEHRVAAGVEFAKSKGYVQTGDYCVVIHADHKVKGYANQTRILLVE
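ATP generated from ADP (0.1 mM) and PEP (0.5 mM) by 0.1 nM LmPK over 1 h at room temperature (pH 7.2 imidazole buffer) was detected by coupled luciferase luminescence. Values were normalized to uninhibited and no-enzyme wells.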
Of the large screens only hits and unclear results are named; the others gave an inactive call. Unless noted, calls come from the whole dose curve; as a rule, active = well fitted curve in the direction sought with a large enough effect; inconclusive = small, poorly fitted or top-dose-only effect, or another doubt; inactive = no such curve, though single readings can be large; an effect the other way counts as inactive or inconclusive.

Cc1ccc(CN(Cc2cccnc2)C(=O)CN2C(=O)COc3ccccc32)o1	Sm TGR inh 10µM, Tb PYK inh inconclusive
Oc1cccc(C(Nc2ccccn2)c2ccc3cccnc3c2O)c1Cl (configuration not stated)	Sm TGR inh 3.16µM (no result: RE007 growth inh, LmPK inh)
S=c1nc(-c2ccccc2)n(CCCn2ccnc2)c2c1CCCC2	Sm TGR inh 44.7µM
O=C(CCSCc1cccc(Cl)c1)NCc1ccc(F)cc1Cl	none (no result: RE007 growth inh, LmPK inh)
CNC[C@@H]1OCc2ccccc2-c2c(n(C)c3ccccc23)C(=O)N([C@H](C)CO)C[C@@H]1C	none (no result: Sm TGR inh, LmPK inh)
COc1ccc(NC2CC(=O)N(c3cccc([N+](=O)[O-])c3)C2=O)cc1 (configuration not stated)	Sm TGR inh 56.2µM
OC(c1ccccc1)(c1nc(-c2cccc(C(F)(F)F)c2)cs1)C(F)(F)F (configuration not stated)	RE007 growth inh 28.2µM (no result: Sm TGR inh, LmPK inh)
O=C(C1=C[C@H](c2ccccc2)C[C@H](OCCCCO)O1)N1CCOCC1	Sm TGR inh 45µM
Cc1ccccc1NC(=O)C(Cc1ccccc1)N1Cc2ccccc2C1=O (configuration not stated)	none (no result: RE007 growth inh, LmPK inh)
Cc1ccc(C)c(NC(=O)CSc2ccc(-c3ccco3)nn2)c1	Sm TGR inh 12.6µM
COC(=O)\C(C(C)=O)=C(/C=C/C=C/C=C/N(C)C)N(C)C	Sm TGR inh 35.5µM
COc1ccc(NC(=O)c2ccc(=O)oc2)cc1	Sm TGR inh 44.7µM
CCn1nc(C)cc1C(=O)Sc1cccc(Br)c1	Sm TGR inh 5.6µM
NC(=O)c1ccc(N=Cc2ccc([N+](=O)[O-])s2)cc1	Sm TGR inh 14µM, RE007 growth inh 40µM
CCc1cccc(NC(=O)CSc2ncc3c(n2)-c2ccccc2N(CC)S3(=O)=O)c1	none (no result: RE007 growth inh, LmPK inh)
C[C@@H]1CN([C@H](C)CO)C(=O)CCCn2nncc2CO[C@H]1CN(C)Cc1ccc2cccnc2c1	none (no result: Sm TGR inh, LmPK inh)
CCSc1nnc(NC(=O)c2nc(S(=O)(=O)Cc3ccc(F)cc3)ncc2Cl)s1	Sm TGR inh 35µM
COc1ccc(CNC(=O)CCS(=O)(=O)c2ccc3c(c2)NC(=O)CS3)cc1	Sm TGR inh 13µM
COc1ccc(C)cc1NC(=O)NCc1ccc2c(c1)CCN2C(=O)c1ccccc1	none (no result: RE007 growth inh, LmPK inh)
C(=C\c1ccccc1)/CSc1nnc(-c2cnccn2)n1Cc1ccco1	Sm TGR inh 20µM
COc1ccc(Cl)cc1C(Nc1cccnc1)c1ccc2cccnc2c1O (configuration not stated)	Sm TGR inh 0.1µM, RE007 growth inh inconclusive
COCCCn1cnc2c(c1=O)c1nc3ccccc3nc1n2-c1ccc(C)cc1	none
NC(=O)C1C2C=CC(C2)C1c1ccccc1 (configuration not stated)	none (no result: Sm TGR inh, LmPK inh)
O=C(/C=C/c1ccco1)OCC(=O)c1cccc([N+](=O)[O-])c1	none
CC(C)(C)OC(=O)N1CCC(c2c(C(=O)Nc3ccc4c(c3)OCCO4)cnn2-c2ccc(F)cc2)CC1	none (no result: RE007 growth inh, LmPK inh)
O=C(NCc1ccccc1F)C1CCCN(S(=O)(=O)c2ccc(-n3cnnn3)cc2)C1 (configuration not stated)	none
COC(=O)c1c(-c2cccs2)csc1NC(=O)c1ccc(Cl)cc1	none (no result: RE007 growth inh, LmPK inh)
C[C@H](CO)N1C[C@H](C)[C@@H](CN(C)Cc2ccccn2)Oc2ncc(-c3ccccc3)cc2C1=O	none (no result: Sm TGR inh, LmPK inh)
CC(=O)Oc1ccc(N2C(=O)C3C(C2=O)C2(C)C=CC3(C)O2)cc1 (configuration not stated)	Sm TGR inh 0.63µM (no result: RE007 growth inh, Tb PYK inh)
COc1ccc(NC(=O)Cn2c(SCc3ccc(F)cc3)nc3cccnc32)c(OC)c1	none (no result: RE007 growth inh, LmPK inh)
Cc1ccc(S(=O)(=O)CCC(=O)NCc2ccco2)cc1	Sm TGR inh 39.8µM
Oc1ccc(CNc2cccc(C(F)(F)F)c2)c2cccnc12	Sm TGR inh 0.316µM (no result: RE007 growth inh, Tb PYK inh, LmPK inh)
O=C(O)c1cccc(NC(=S)NC(=O)c2ccncc2)c1	Sm TGR inh 31.6µM
Cc1noc(-c2ccc(N3CCCCC3)c([N+](=O)[O-])c2)n1	none (no result: RE007 growth inh, LmPK inh)
Cc1ccccc1-n1nc2c(c1NC(=O)c1ccco1)CS(=O)(=O)C2	Sm TGR inh 45µM
Cc1cccc(-c2oc3ccccc3c2C#CCCO)c1	Sm TGR inh 16µM
Cc1cccc(C)c1NC(=S)NCCc1ccc(O)c(O)c1	Sm TGR inh 7.94µM
COc1ccc(C(=O)/C=C/C(=O)N(CC(=O)NC2CCCCC2)Cc2ccccc2OC)c(O)c1	Sm TGR inh 1µM
CC(=O)c1ccc(NC(=S)Nc2ccc(Br)c(Cl)c2)cc1	Sm TGR inh 22.4µM
